HT1080 IDH1KD tx – toxicity to HT-1080 IDH1 knockdown cells (counter line). actives 2% (n = 360,000). Potency, µM (series often up to 46.1 µM), hits mostly cytotoxic. HT-1080 IDH1 knockdown viability, ATP luminescence, 48 h. AID 686971
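Assay cells: HT-1080 with IDH1 knockdown, 750 per well, RPMI/5% FBS. Exposure: 48 h at 37 °C following 2 h pre-incubation. Read: CellTiter-Glo luminescence; fitted concentration-response, curve class assigned.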
KB-V1 cytotox – kills drug-selected multidrug resistant KB-V1 cells | actives 3.4% (n = 400,000) | KB-V1 MDR cells viability, CellTiter-Glo, 72 h | Potency, µM (top dose mostly 46.1 µM), usual class: cytotoxic | AID 1347076; further: nearly all actives have a fitted effect of over 60% in size
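In this primary screen, KB-V1 cells overexpressing P-gp are incubated with library compounds (lowest to highest concentration) for 72 h at 37 degrees C before a luminescent ATP viability read.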
IL1B secr inh – inhibitors of inflammasome signaling (IL-1 beta secretion). activity change, % at 57.5 µM. AID 743279. actives 4.7% (n = 360,000). THP-1 LPS/ATP IL-1B secretion, AlphaLISA, 16 h; hits give low values; in the data active means activity change below about -50%; inconclusive means mostly about -30% to -49%
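THP-1 cells pretreated 1 hr with compounds (up to 57.5 uM final), then stimulated with LPS (250 ng/mL final) plus ATP (1.25 mM final); secreted IL-1B measured by AlphaLISA after 16 hr, decreased signal indicating inhibition.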
HT1080-NT tox – kills 2HG-producing HT-1080-NT fibrosarcoma cells | HT-1080-NT fibrosarcoma viability, CellTiter-Glo ATP luminescence, 48 h | Potency, µM (highest dose often 46.1 µM), actives largely listed as cytotoxic | actives 1.6% (n = 360,000) | AID 686970;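 further: NT is the 2HG producing partner of a matched IDH1 knockdown line; nearly all actives have a fitted effect of over 55% in size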
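Viability by CellTiter-Glo luminescence after 48 h compound exposure at 37C of HT-1080-NT cells (750/well, RPMI, 5% FBS). % activity scaled between DMSO wells and medium-only wells, then curve-fitted and categorized by curve class.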
KB-3-1 cytotox – kills parental KB-3-1 adenocarcinoma cells; KB-3-1 viability, CellTiter-Glo ATP luminescence, 72 h; Potency, µM (series often up to 46.1 µM), hits mostly cytotoxic; actives 1.4% (n = 400,000); AID 1347075; further: nearly all actives have a fitted effect of over 60% in size
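Screening of KB-3-1 cells (DMEM, 10% FBS, phenol-red free) ran from lowest to highest compound concentration; after 72 h at 37 °C viability was read luminescently and curves fitted.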
Hits are given with their value; n = inactive; u = inconclusive; x = no result given; [ ] = dose if it differs, or a comment. Compounds with a hit are over-represented: about 8.8% of the library has one in this group of screens. Unless noted, the call rests on the fitted dose curve; in most records, active means well fitted curve in the direction sought with a large enough effect; inconclusive means small, poorly fitted or top-dose-only effect, or another doubt; inactive means no such curve, though single readings can be large; an effect the other way counts as inactive or inconclusive.

SMILES | HT1080 IDH1KD tx | KB-V1 cytotox | IL1B secr inh | HT1080-NT tox | KB-3-1 cytotox
COc1ccccc1-c1cn[nH]c1-c1ccc(O)cc1O | n | n | n | n | n
COc1cccc(CCc2nnc(N)s2)c1 | n | n | n | n | n
Cc1cc(C)c(C)c(S(=O)(=O)NC2CCN(Cc3ccccc3)CC2)c1C | 16µM | n | -73 | u | n
Nc1ccc(Cc2ccc([N+](=O)[O-])cc2)cc1 | n | n | -50.3 | n | n
O=S(=O)(c1ccccc1Br)N(Cc1ccccc1)CC(O)COCc1ccccc1 (configuration not stated) | u | n | -61 | u | n
Cc1ccc(C(=O)CSc2nnc(-c3ccco3)n2Cc2ccccc2)cc1 | u | u | u | u | 20.6µM
CCOC(=O)C1(CCOc2ccccc2)CCN(Cc2ccc(O)c(OCC)c2)CC1 | u | u | -89 | u | n
CCOC(=O)c1c(C)[nH]c(C2=NNC(=NC3CC3)SC2)c1C | n | n | -50.4 | n | n
c1ccc(-c2csc3ncnc(N4CCOCC4)c23)cc1 | n | n | n | n | n
CC(=O)N1CCc2c(sc(NC(=O)C3CCN(S(=O)(=O)c4cccs4)CC3)c2C(N)=O)C1 | n | n | n | n | n
CN(c1ccccc1)S(=O)(=O)c1cccc(NC(=O)CSc2ncc(C(F)(F)F)cc2Cl)c1 | n | n | n | n | n
CC(C)COc1cccc(C(=O)Nc2cc(S(=O)(=O)N3CCOCC3)ccc2N2CCCC2)c1 | n | 18µM | x | n | n
Cc1cc(SCC(=O)Nc2ncc(Cl)cc2Cl)nc2ccccc12 | u | 6.51µM | n | u | n
CC(=O)c1cccc(NC(=O)CSCc2ccccc2)c1 | n | u | n | n | n
CC1(Cc2cc(Cl)ccc2C(F)(F)F)C(=O)Nc2ccc(OC(F)(F)F)cc21 (configuration not stated) | 21µM | u | n | u | n
NS(=O)(=O)c1ccc(CCNC(=O)CN2CCC(Cc3ccccc3)CC2)cc1 | u | n | n | n | u
CCn1c(SCC(=O)N2CCN(c3ccc(Cl)cc3)CC2)nc2ccccc2c1=O | n | 2.6µM | n | n | n
COc1ccc(-c2cc(C3CC3)nc(SCC(=O)c3cccs3)c2C#N)cc1 | n | n | n | n | n
C#CCOc1nc(C)cc(C)c1S(=O)(=O)c1ccccc1C | n | n | -56 | n | n
COCCSc1ccccc1C(=O)NCc1ccc(S(N)(=O)=O)cc1 | n | u | n | n | n
Cc1cc(C)cc(NC(=O)c2ccc(CSc3nnc(C)s3)cc2)c1 | n | n | u | n | n
CCn1cc(C(=O)O)c(=O)c2cc(F)c(N3CCN(C(=S)Nc4ccccc4OC)CC3)cc21 | n | n | n | n | u
Cc1c(C(=O)Nc2ccc(-c3nnc4n3CCCCC4)cc2)oc2ccc(Br)cc12 | n | 8.2µM | -65 | n | n
Cc1nc2sc3c(NCc4ccco4)ncnc3c2c2c1COC(C)(C)C2 | u | 18µM | u | n | u
O=C1Nc2c(c(=O)[nH]c(=O)n2-c2ccc(F)cc2)C1(NS(=O)(=O)c1ccccc1)C(F)(F)F (configuration not stated) | n | n | n | n | n
SMILES | HT1080 IDH1KD tx | KB-V1 cytotox | IL1B secr inh | HT1080-NT tox | KB-3-1 cytotox
COc1ccc(-c2nc(NC(=O)c3[nH]c(C)c(C(C)=O)c3C)sc2C)cc1 | u | u | -82 | u | n
CCC(c1nnnn1-c1ccc2c(c1)OCCO2)N1CCN(CC)CC1 (configuration not stated) | n | n | n | n | n
Cc1cc(Sc2nc(N)ncc2[N+](=O)[O-])ncn1 | 6.5µM | n | -109 | 5.8µM | 16µM
COc1ccccc1CNC(=O)CN1C(=O)CSc2ccc(S(=O)(=O)N(C)C)cc21 | x | n | x | x | n
O=[N+]([O-])c1ccc(-[n+]2ccc3ccccc3c2)c([N+](=O)[O-])c1 | u | 5.2µM | -105 | u | 4.6µM
COc1ccc(S(=O)(=O)N2CCN(C(=O)C3CC3)CC2)cc1Br | n | n | n | n | n
COc1ccc(NC(=O)/C(Cl)=C(/Cl)S(=O)(=O)Cc2ccc(C)cc2)cn1 | 8.2µM | u | -118.5 | 23.1µM | 6.51µM
CN1CCN(C(=O)CSc2nc(-c3ccncc3)ccc2C#N)CC1 | n | n | -61 | n | n
CN(C)c1ccc(/C=C/C(=O)c2ccccc2O)cc1 | n | n | n | n | n
COC(=O)N/N=C\c1c(C)nn(-c2ccccc2)c1Cl | n | n | n | n | n
CCCn1c(SCc2nc3sc(C)c(C)c3c(=O)[nH]2)nc2ccccc2c1=O | n | 9.2µM | n | n | n
O=C(Nc1ccc(C(=O)N2CCOCC2)cc1)c1cc(-c2cccnc2)nc2ccc(Br)cc12 | n | n | -53 | n | u
CCN(CC)S(=O)(=O)c1cccc(C(=O)N[C@H](C(=O)Nc2nc3ccccc3s2)C(C)C)c1 | n | n | n | n | n
CCOC(=O)c1c(NC(=O)c2ccoc2C)sc2c1CCC2 | n | 21µM | n | n | n
CSc1cccc(NC(=O)CSc2ncccc2C(=O)Oc2cccc([N+](=O)[O-])c2)c1 | n | u | n | n | n
O=C1c2sc3nc4n(c(=O)c3c2CCC1Br)CCCCC4 (configuration not stated) | n | n | -92.8 | n | n
CC(C)c1ccc(NS(=O)(=O)c2ccc3[nH]cc(C(=O)N4CCCC4)c(=O)c3c2)cc1 | x | n | x | x | n
COCCNC(=S)N(Cc1cccs1)Cc1cc2cccc(C)c2[nH]c1=O | n | n | -56.2 | n | n
COc1ccc(NC(=O)CSc2nc(-c3cccs3)cc(C(F)(F)F)n2)cc1OC | x | u | x | x | 9.2µM
Cc1ccc(-n2ncc3c(N4CCCCCC4)ncnc32)cc1 | x | n | x | x | n
CCOC(=O)Cn1nnnc1C(CC)N(Cc1ccccc1)Cc1cc2cc(C)ccc2[nH]c1=O (configuration not stated) | n | n | n | n | n
CSc1nc(N)nc(SCC(=O)C(C)(C)C)c1C#N | n | n | n | n | n
Brc1ccc(-c2nnc3c4ccccc4nc(N4CCOCC4)n23)cc1 | n | 2.6µM | n | u | n
CCCN(CCC)CCCNC(=O)c1ccc2c(Cl)c3c(nc2c1)CCC3 | 21µM | n | -67 | u | n
CCCN1CCc2c(sc(NC(=O)c3ccc(S(=O)(=O)N(C)c4ccccc4)cc3)c2C(N)=O)C1 | u | n | n | n | n
CC(C)Cn1c(=O)c2ccccc2n2c(SCC(=O)N3c4ccccc4CC3C)nnc12 (configuration not stated) | n | 1.8µM | n | n | n
CC(C)C(N)c1csc(NC(=O)Nc2cccc(C(F)(F)F)c2)n1 (configuration not stated) | 23.1µM | u | u | 20.6µM | u
COc1cc2nc(=S)n3[nH]c(COc4ccccc4C)nc3c2cc1OC | n | 0.92µM | n | n | u
CCN1CCN(CCNC(=O)c2ccc3c(c2)N(Cc2ccc(F)cc2)C(=O)/C(=C/c2ccccc2)S3)CC1 | 5.2µM | u | -102 | 6.5µM | u

From PubChem
